SMILES strings stand for the structures. Results filed as inconclusive are left out. Active and inactive are the calls of the source. Calls come from the whole dose curve; as a rule, active = well fitted curve in the direction sought with a large enough effect; inconclusive = small, poorly fitted or top-dose-only effect, or another doubt; inactive = no such curve, though single readings can be large; an effect the other way counts as inactive or inconclusive.

Test [1] is described as follows: S16 Schwann cell viability assay (CellTiter-Glo assay) (AID 624031).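 Note: native untransfected S16 rat Schwann cells; cellular ATP luminescence as a viability measure; nearly all actives have a fitted effect of over 70% in size.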 An outline of the steps: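 Parental S16 cells, 24 h compound, 37 °C. ATP-luminescence viability; DMSO = 0% activity, empty wells as reference; curves classified by fit quality and efficacy.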
Test [2] can be described thus: S16 Schwann cell PMP22 intronic element firefly luciferase assay (AID 624032). Note: nearly all actives have a fitted effect of over 30% in size. An outline of the steps: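 Rat S16 Schwann cells stably carrying firefly luciferase driven by a PMP22 intronic element, in 10% FBS, treated 24 h at 37 C. ONE-Glo luminescence normalized to PTC124 control and DMSO (0%); curves classed by r2, magnitude and activity.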
For the next test, the system named is AA1029. The test is described as follows: qHTS profiling for inhibitors of Plasmodium falciparum proliferation (AID 504749). Note: nearly all actives have a fitted effect of over 60% in size. Conditions: P. falciparum in erythrocytes, SYBR Green DNA, 72 h; series mostly up to 28.7 µM. In a few lines: (§1)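 SYBR Green fluorescence (ex 485 nm, em 535 nm) reports parasite DNA after 72 h compound exposure of infected red cells at 0.3% parasitemia, 2.5% hematocrit; signal normalized to 0.29 uM artemisinin and vehicle wells.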

The subject of another test is CP260. Described as above. Conditions: P. falciparum in erythrocytes, SYBR Green DNA, 72 h; series mostly up to 28.7 µM. An outline of the steps:
as §1

The subject of a further test is CP297. Described as above. The following applies: P. falciparum in erythrocytes, SYBR Green DNA, 72 h; series mostly up to 28.7 µM. In a few lines:
as §1

A further test relates to N140. The description is as above. Conditions: P. falciparum in erythrocytes, SYBR Green DNA, 72 h; series mostly up to 28.7 µM. An outline of the steps:
as §1

The subject of another test is PC15. Described as above. The following applies: P. falciparum in erythrocytes, SYBR Green DNA, 72 h; series mostly up to 28.7 µM. In a few lines: as §1
In test [3] the target is DNA repair nuclease/redox regulator APEX1 (Homo sapiens) (UniProt P27695). The experiment in a line: qHTS Validation Assay for Inhibitors of the Human Apurinic/apyrimidinic Endonuclease 1 (APE1) (AID 1705;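 note: TAMRA fluorescence gain over two minutes as APE1 cuts a quenched THF abasic duplex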). An outline of the steps:
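Substrate: 50 nM final fluorophore/quencher THF-abasic duplex. Enzyme preincubated with compounds 15 min, RT. Progress derived from fluorescence difference, third minus first kinetic read.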

The nature of test [4]: Counterscreen for APE1 Inhibitors: Fluorescent Dye Displacement Validation Assay (AID 1707). An outline of the steps:
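Reaction mixture of 250 nM Thiazole Orange and 50 nM double-stranded abasic-site DNA was dispensed, compounds were pin-transferred, and fluorescence was read at endpoint (480 nm ex, 540 nm em). Reduced fluorescence indicated dye displacement by DNA binding.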

Test [5] can be described thus: qHTS for differential inhibitors of proliferation of Plasmodium falciparum line 7G8 (AID 1815).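 Note: parasite growth measured after three days of incubation.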
Test [6] is described as follows: qHTS for differential inhibitors of proliferation of Plasmodium falciparum line GB4 (AID 1816).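 Note: parasite growth measured after 72 h incubation.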 The following applies: Potency: Plasmodium falciparum GB4 proliferation inhibition.
Test [7] can be described thus: qHTS for differential inhibitors of proliferation of Plasmodium falciparum line 3D7 (AID 1876).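 Note: parasite growth measured after three days of culture.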
Test [8] in a line: qHTS for differential inhibitors of proliferation of Plasmodium falciparum line D10 (AID 1877).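 Note: parasites grown with compound for 72 h before DNA staining.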
Test [9] is described as follows: qHTS for differential inhibitors of proliferation of Plasmodium falciparum line Dd2 (AID 1882). Note: nearly all actives have a fitted effect of over 65% in size. Conditions: Potency: Plasmodium falciparum Dd2 proliferation inhibition. An outline of the steps: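 RBC culture, 0.3% parasitemia / 2.5% Hct final; cpd added by pin tool in DMSO; 72 h, 37 C, 5% CO2; lysis buffer + SYBR Green I, o/n RT dark; FI 485/535; norm. to artemisinin 0.29 uM and DMSO.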

Test [10] can be described thus: qHTS for differential inhibitors of proliferation of Plasmodium falciparum line W2 (AID 1883).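 Note: parasites grown with compound for 72 h before lysis and staining.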 The following applies: Potency: Plasmodium falciparum W2 proliferation inhibition.
Test [11] is described as follows: qHTS for differential inhibitors of proliferation of Plasmodium falciparum line HB3 (AID 1886).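 Note: parasites grown with compound for 72 h before SYBR Green readout.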 Conditions: Potency: Plasmodium falciparum HB3 proliferation inhibition.
The target of test [12] is ATP-dependent DNA helicase Q1 (Homo sapiens) (UniProt P46063). The test is described as follows: qHTS Validation Assay for Inhibitors of RecQ-Like Dna Helicase 1 (RECQ1) (AID 2353). In a few lines: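 RECQ1T1 50 nM; forked duplex (20 bp + 30-nt ss tails) 200 nM, ATP 2 mM final; pH 8.0, 2 mM MgCl2, 2.5 ug/ml poly(dI-dC); 15 min compound preincubation; discontinuous kinetic read over 2 h at RT.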
ATP-dependent DNA helicase Q1 (Homo sapiens), sequence (P46063 whole entry, looked up): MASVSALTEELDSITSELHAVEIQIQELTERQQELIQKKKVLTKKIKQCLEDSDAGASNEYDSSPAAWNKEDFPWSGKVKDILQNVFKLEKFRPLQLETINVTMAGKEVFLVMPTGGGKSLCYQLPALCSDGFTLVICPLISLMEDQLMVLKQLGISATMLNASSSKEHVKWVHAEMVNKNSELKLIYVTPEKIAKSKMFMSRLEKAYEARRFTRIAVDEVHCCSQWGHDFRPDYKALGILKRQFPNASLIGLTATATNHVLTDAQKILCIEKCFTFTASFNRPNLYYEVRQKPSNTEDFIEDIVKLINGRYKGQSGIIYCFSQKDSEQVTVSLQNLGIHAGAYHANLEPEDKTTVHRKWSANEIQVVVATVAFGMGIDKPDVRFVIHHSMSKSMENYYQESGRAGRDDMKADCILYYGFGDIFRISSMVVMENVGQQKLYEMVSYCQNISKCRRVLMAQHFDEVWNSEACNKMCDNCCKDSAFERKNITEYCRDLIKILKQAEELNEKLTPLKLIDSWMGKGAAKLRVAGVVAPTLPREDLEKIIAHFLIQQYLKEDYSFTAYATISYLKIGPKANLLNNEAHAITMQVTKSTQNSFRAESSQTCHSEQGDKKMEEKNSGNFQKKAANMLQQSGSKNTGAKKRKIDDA

The nature of test [13]: Validation screen for small molecules that induce DNA re-replication in MCF 10A normal breast cells (AID 463097). Note: potency is the fitted concentration of half-maximal effect; nearly all actives have a fitted effect of over 60% in size. In a few lines:
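Following 48 hr compound incubation (37 C, 5% CO2), MCF 10A cells receive Hoechst for 40 min at 37 C. Nuclei are then scanned (excitation 405 nm, emission 500-530 nm) for total fluorescence intensity.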

The target in test [14] is M-phase phosphoprotein 8 (Homo sapiens) (UniProt Q99549). The experiment in a line: qHTS Validation Assay for Inhibitors for MPP8 Chromodomain Interactions with Methylated Histone Tails (AID 488949). Note: potency is the fitted concentration of half-maximal effect; nearly all actives have a fitted effect of over 55% in size. An outline of the steps:
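Chemiluminescent proximity assay: histidine-tag capture via nickel acceptor beads, biotin peptide via streptavidin donor beads. Protein and peptide each at 50 nM, pH 7.4, with 30 min incubations at room temperature for complex formation, compound exposure and bead binding.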

The target in test [15] is Thyrotropin receptor (Homo sapiens) (UniProt P16473). The experiment in a line: qHTS Assay for Antagonists of the Thyroid Stimulating Hormone Receptor (AID 488980). An outline of the steps: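 Inhibition of TSH-stimulated cAMP accumulation was quantified by homogeneous time-resolved FRET in TSHR-transfected HEK293 cells. Agonist: TSH, 4 nM final (EC80).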
Thyrotropin receptor (Homo sapiens), sequence (P16473 whole entry, looked up): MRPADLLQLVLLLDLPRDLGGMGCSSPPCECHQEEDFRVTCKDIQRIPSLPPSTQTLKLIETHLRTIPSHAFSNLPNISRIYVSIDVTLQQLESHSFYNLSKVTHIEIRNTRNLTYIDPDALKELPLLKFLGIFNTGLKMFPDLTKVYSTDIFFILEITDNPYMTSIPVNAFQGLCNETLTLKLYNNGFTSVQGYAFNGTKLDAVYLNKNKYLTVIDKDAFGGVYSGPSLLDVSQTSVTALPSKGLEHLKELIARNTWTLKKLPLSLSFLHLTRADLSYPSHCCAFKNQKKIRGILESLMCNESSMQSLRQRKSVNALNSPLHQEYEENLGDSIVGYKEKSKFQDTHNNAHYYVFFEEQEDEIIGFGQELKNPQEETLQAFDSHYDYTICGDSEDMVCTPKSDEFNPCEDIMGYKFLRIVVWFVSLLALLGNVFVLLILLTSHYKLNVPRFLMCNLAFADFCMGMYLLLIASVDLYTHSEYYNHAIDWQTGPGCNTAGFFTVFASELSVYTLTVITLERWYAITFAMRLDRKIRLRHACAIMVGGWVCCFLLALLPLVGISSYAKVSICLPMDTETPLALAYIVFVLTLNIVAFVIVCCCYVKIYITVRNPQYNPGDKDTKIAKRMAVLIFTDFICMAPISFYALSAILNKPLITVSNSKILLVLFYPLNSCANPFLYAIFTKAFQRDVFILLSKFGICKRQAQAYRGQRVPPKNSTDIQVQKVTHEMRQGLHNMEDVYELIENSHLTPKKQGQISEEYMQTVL

M-phase phosphoprotein 8 (Homo sapiens), sequence (Q99549 whole entry, looked up): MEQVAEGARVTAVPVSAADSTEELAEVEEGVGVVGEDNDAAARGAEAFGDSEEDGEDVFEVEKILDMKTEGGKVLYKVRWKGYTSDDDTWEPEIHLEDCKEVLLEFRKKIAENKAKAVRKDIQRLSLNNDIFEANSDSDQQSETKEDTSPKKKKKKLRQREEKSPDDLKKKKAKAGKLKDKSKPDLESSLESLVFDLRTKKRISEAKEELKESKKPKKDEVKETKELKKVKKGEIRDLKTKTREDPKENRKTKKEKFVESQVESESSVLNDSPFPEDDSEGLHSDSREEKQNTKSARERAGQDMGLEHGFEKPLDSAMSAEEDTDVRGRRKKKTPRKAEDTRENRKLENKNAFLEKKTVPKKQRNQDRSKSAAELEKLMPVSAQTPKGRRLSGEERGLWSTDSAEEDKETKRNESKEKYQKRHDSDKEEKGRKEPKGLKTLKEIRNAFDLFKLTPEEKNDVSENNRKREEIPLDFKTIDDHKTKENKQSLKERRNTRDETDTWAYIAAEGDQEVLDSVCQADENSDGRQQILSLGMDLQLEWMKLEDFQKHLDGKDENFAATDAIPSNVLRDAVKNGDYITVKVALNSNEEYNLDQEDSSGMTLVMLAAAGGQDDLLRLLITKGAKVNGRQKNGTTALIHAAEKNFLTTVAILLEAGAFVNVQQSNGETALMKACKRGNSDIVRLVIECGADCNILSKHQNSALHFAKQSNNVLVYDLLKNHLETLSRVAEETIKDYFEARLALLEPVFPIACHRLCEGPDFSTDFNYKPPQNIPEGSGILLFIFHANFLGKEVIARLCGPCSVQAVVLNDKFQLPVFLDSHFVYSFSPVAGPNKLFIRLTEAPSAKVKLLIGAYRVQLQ
DNA repair nuclease/redox regulator APEX1 (Homo sapiens), sequence (P27695 whole entry, looked up): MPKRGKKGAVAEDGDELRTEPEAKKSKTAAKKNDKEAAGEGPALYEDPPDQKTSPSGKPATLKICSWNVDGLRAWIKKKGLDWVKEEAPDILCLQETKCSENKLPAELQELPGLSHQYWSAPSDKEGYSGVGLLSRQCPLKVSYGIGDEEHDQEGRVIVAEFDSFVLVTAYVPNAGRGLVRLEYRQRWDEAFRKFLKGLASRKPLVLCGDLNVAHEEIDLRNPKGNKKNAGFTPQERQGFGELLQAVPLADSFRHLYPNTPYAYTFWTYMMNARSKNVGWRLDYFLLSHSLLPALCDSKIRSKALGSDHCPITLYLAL

Consider `C[C@@H](C(=O)O)c1ccc(-c2ccccc2)c(F)c1`, for which, in test [1], the result was inactive. Moreover, the Potency entry (in [2]; in the test on AA1029; in the test with CP260; with CP297; in the test with N140; with PC15) was “inactive” in each case.

In the case of `C[N+](C)(C)CCC(=O)c1cccc2ccccc12`, the Potency result in [3], in test [4], in [5], in test [6], in test [7] and in [8] was “inactive” each time. The Potency entry in test [9], in test [10], in test [11] and in [12] was “inactive” throughout. Moreover, the Potency in [13] is 1.78 µM (active); in test [14] it was 10 µM (active). The outcome in test [15] was inactive.

The record behind these values is PubChem BioAssay (NCATS).
